# According to PubChem BioAssay (NCATS):
# Records with an inconclusive call do not appear. Entries that show only a call come without a potency. Calls of active or inactive are those of the source. The call rests on the fitted dose curve; in most records, active means well fitted curve in the direction sought with a large enough effect; inconclusive means small, poorly fitted or top-dose-only effect, or another doubt; inactive means no such curve, though single readings can be large; an effect the other way counts as inactive or inconclusive.
# Columns and labels:
# [1] = molecular target: Aldehyde dehydrogenase, mitochondrial (Homo sapiens) (UniProt P05091); experiment: qHTS for Inhibitors of the Aldehyde Dehydrogenase Family (ALDH2) Primary screen (AID 2061308); further: nearly all actives have a fitted effect of over 55% in size; further: potency means the concentration at half of the fitted maximal effect
# [2] = molecular target: Retinaldehyde dehydrogenase 3 (Homo sapiens) (UniProt P47895); experiment: qHTS for Inhibitors of the Aldehyde Dehydrogenase Family (ALDH1A3) Primary screen (AID 2061315)
Structure (SMILES),Potency [1],Potency [2]
Cc1ccc(OCCn2c(CCNC(=O)c3ccco3)nc3ccccc32)cc1,inactive,inactive
CC1(C)C=Cc2c(ccc3c2N=C2C(C)(C)[C@@H]4C[C@]56CCCN5C(=O)[C@@]4(C[C@]23O)NC6=O)O1,inactive,inactive
Cc1cc(N[S+](=O)([O-])c2ccc(NC(=O)Cc3ccc(F)c(F)c3)cc2)no1,inactive,inactive
COc1cccc(NS(=O)(=O)c2ccc3c(c2)CCC(=O)N3)c1,inactive,inactive
COc1ccc(C2c3c(n(CCCc4ccccc4)cnc3=N)Oc3ccc4ccccc4c32)cc1OC (centres undefined),inactive,inactive
COc1ccccc1-c1csc(N2CCC(C(N)=O)CC2)n1,inactive,inactive
O=C(Nc1ccc(Cl)c(C(F)(F)F)c1)Nc1nnc(-c2ccncc2)s1,inactive,inactive
C/C=C(\C)[C@@H]1C(C)=C[C@@H]2[C@H]([C@@H]1/C=C/C=C/C(=O)O)[C@@H](C)CC[C@@H]2O,inactive,inactive
Oc1ccc(/C=C/c2c(F)cccc2F)c2cccnc12,inactive,inactive
CC(C)(C)OC(=O)Nc1ncnc2c1C(c1ccccc1)c1c(ccc3ccccc13)O2 (centres undefined),inactive,inactive
CCCn1c(C)nc2c(NC(C)CCCN(CC)CC)nc(C)nc21 (centres undefined),inactive,inactive
Cc1cc(NC(=O)Nc2cccc(-c3ccncc3)n2)ccc1Cl,inactive,inactive
COc1ccc(-c2nnc3n2N=C(c2c(OC)cccc2OC)CS3)cc1,inactive,inactive
C[C@@H](N)C(=O)Nc1cccc(-c2nn3c(=O)cc(N4CCNCC4)nc3s2)c1,inactive,inactive
O=C1c2ccc(Nc3ccc(F)cc3F)cc2CCc2ccc(OCC(O)CO)cc21 (centres undefined),inactive,inactive
C=C(C)C(=O)OC1CC2(C)OC(=CC2=O)C(=C)CC2OC(=O)C(COC)C12 (centres undefined),inactive,inactive
Cc1ccc(S(=O)(=O)n2cc(C(=O)Nc3nc(-c4ccccc4)cs3)c3ccccc32)cc1,inactive,inactive
O=[N+]([O-])c1ccc(-c2nc(Nc3ccc(F)c(F)c3)c3ccccc3n2)cc1,inactive,inactive
O=S(=O)(c1ccccc1)N1CCN(c2nc(C3CC3)nc3ccccc23)CC1,inactive,inactive

Structure (SMILES),Potency [1],Potency [2]
O=S(=O)(c1ccc2ccccc2c1)N1CCN(S(=O)(=O)c2c(F)cccc2F)CC1,inactive,inactive
Cc1ccccc1-c1ccc(NC(=O)c2cccs2)cn1,inactive,inactive
Cc1ccc(-c2ccc(=O)n(C(C)C)n2)cc1,inactive,inactive
Cc1ccc(-c2nnc(NC(=O)Nc3ccc4ccccc4c3)s2)cc1,inactive,inactive
O=C(CNC(=O)c1ccc(-c2ccccc2)cc1)OC(C(=O)Nc1cc(C(F)(F)F)ccc1Cl)c1ccccc1 (centres undefined),inactive,inactive
O=C(Nc1ccc([S+](=O)([O-])Nc2nccs2)cc1)c1ccn[nH]1,inactive,inactive
NC(=O)C1CCN(c2nc(-c3ccccc3C(F)(F)F)cs2)CC1,inactive,inactive
CCN(CC)CCCC(C)n1c(-c2ccccc2)nc2c(NCc3ccccc3)nc(C)nc21 (centres undefined),inactive,inactive
Cc1cc(NS(=O)(=O)c2ccc(NC(=O)Cc3ccc(Cl)c(C(F)(F)F)c3)cc2)no1,inactive,inactive
Cc1cc(-c2ccccc2)n2ncc(C(=O)Nc3ccccc3Sc3ccccc3)c2n1,inactive,inactive
C=C1[C@@H](C)[C@H]2[C@H](Cc3c[nH]c4ccccc34)NC(=O)[C@]23C(=O)/C=C/C(=O)[C@H](O)/C(C)=C\[C@@H](C)C/C=C/[C@H]3[C@@H]1O,11.2 µM (active),inactive
Cc1ccc(-c2ccc(=O)n(CC(=O)NCCc3ncc[nH]3)n2)cc1,inactive,inactive
O=C(OCC#CCSc1nnc(-c2cccc3ccccc23)o1)c1ccc(OC(F)(F)F)cc1,inactive,inactive
Fc1ccc(-c2nc(CCCCSc3nnc(-c4cccc5ccccc45)o3)no2)cc1,inactive,inactive
Cc1cnc(-c2ccccc2C2CC2)nc1NCc1ccc(-c2cccnc2)cc1,inactive,inactive
Cc1cc(NS(=O)(=O)Cc2ccc(NC(=O)Cc3ccc(Cl)c(Cl)c3)cc2)no1,inactive,inactive
O=C(Nc1nc(-c2ccccc2)cs1)c1ccncc1NS(=O)(=O)c1ccc2c(c1)CCC2,inactive,inactive
COc1cccc(S(=O)(=O)N2CCN(S(=O)(=O)c3ccc4c(c3)OCCO4)CC2)c1,inactive,inactive
